Among the data in PubChem BioAssay (EPA / NIEHS) are outcome and AC50 values, retold here.

Active and inactive are the calls of the source. The calls were made as follows: active = hit-call score of the fitted dose curve at least 0.9, where 1 is the maximum; inactive = score below 0.9.

As a reminder, the AC50 is the midpoint of the concentration-response curve, whichever way the signal moves.

Chain of Hypoxia-inducible factor 1-alpha (Homo sapiens) (Q16665 whole entry, looked up): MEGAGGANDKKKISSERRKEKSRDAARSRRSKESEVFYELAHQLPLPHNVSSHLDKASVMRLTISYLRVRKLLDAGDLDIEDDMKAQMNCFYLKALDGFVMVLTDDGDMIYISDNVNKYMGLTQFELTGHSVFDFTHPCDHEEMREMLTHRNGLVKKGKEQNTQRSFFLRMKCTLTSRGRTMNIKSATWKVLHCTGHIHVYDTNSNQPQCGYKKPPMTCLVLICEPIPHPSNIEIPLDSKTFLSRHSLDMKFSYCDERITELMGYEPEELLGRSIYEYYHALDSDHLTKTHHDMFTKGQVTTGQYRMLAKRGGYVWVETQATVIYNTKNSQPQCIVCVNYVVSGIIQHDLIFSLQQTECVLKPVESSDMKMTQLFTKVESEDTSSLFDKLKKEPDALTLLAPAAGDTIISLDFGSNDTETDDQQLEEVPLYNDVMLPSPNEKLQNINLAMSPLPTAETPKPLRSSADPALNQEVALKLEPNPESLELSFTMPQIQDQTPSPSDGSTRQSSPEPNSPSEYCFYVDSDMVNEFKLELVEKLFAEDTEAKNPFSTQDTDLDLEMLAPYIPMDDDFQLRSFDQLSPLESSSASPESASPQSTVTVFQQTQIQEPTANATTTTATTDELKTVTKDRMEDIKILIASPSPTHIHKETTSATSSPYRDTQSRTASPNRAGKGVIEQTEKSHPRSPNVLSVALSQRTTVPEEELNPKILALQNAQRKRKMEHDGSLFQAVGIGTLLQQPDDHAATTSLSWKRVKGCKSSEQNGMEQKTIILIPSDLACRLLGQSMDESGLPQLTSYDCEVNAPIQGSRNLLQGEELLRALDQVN

The target in the experiment is Hypoxia-inducible factor 1-alpha (Homo sapiens) (UniProt Q16665). The experiment can be described thus: ATG_HIF1a_CIS: Attagene CIS-FACTORIAL HepG2 Assay for human Hypoxia Inducible Factor 1 (HIF1A) (AID 2282951). As to conditions: HepG2 Attagene cis-factorial HIF1a reporter transcription; actives raise or lower the signal. On the procedure:
ATG_CIS is a cell-based, multiplexed-readout assay that uses HepG2, a human liver cell line, with measurements taken at 24 hours after chemical dosing in a 24-well plate.ATG_HIF1a_CIS is one of 52 assay component(s) measured or calculated from the ATG_CIS assay. It is designed to make measurements of mRNA induction, a form of inducible reporter, as detected with fluorescence intensity signals by Reverse transcription polymerase chain reaction (RT-PCR) and Capillary electrophoresis technology.Data from the assay component ATG_HIF1a_CIS was analyzed into 1 assay endpoint. This assay endpoint, ATG_HIF1a_CIS, was analyzed with bidirectional fitting relative to DMSO as the negative control and baseline of activity. Using a type of inducible reporter, measures of mRNA for gain or loss-of-signal activity can be used to understand the reporter gene at the transcription factor-level as they relate to the gene HIF1A. Furthermore, this assay endpoint can be referred to as a primary readout, because this assay has produced multiple assay endpoints where this one serves a reporter gene function. To generalize the intended target to other relatable targets, this assay endpoint is annotated to the dna binding intended target family, where the subfamily is basic helix-loop-helix protein.
Human liver HepG2 cells are transiently transfected with multiple reporter transcription units (MRTUs) in 6-well plates using FuGene 6 reagent (Roche; 3 ml FuGene/1 mg DNA). The MRTU constructs are regulated by a cis-regulating element (promoter). […] A major difference between the CIS and TRANS system is that in CIS activities of endogenous TFs are measured, whereas the TRANS assay evaluates changes in activities of exogenous, chimeric NR-Gal4 proteins. […] At the end of 24 hour incubation, total RNA was isolated using TriZol reagent (Invitrogen). The isolated RNA is then reverse-transcribed using oligo(dT) primer and Mo-MLV reverse transcriptase (Invitrogen) with DNAse I (Ambion) treatment for 30 min. The one-tenth of the produced cDNA was amplified by PCR using Taq DNA polymerase (Invitrogen) and two reporter sequence-specific primers. The PCR products were fluorescently labeled by primer extension with 6-arboxyfluorescein (6-FAM) 5'-labeled reporter sequence-specific primer (2 min at 95 C, 20 s at 68 C and 10 min at 72 C) and these products were digested with 5U of HpaI (New England Biolabs) for 2h at 37 C. The fragments were purified using Qiaquick PCR columns (Qiagen), analyzed on an ABI 3130xL genetic analyzer (Applied Biosystems) with peak positions identified by using a set of X-rhodamine (ROX)-labeled MapMarker1000 molecular weight standards (BioVentures). The raw capillary electrophoresis data was processed using Attagraph software (Attagene).
Regarding `CC(O)C#CC(C)O` (stereo not given), the compound was classed as inactive.

`COC(=O)c1ccc(C=O)cc1`: the result was inactive. The same measure, in the same setting: the value for `CCc1ccc(C)nc1` was “inactive”; that for `O=C(Cl)C(F)(F)C(F)(F)C(F)(F)C(F)(F)C(F)(F)C(F)(F)C(F)(F)F` was “inactive”. Consider `COc1ccccc1C=O`, for which the AC50 was 27.7 µM (active).

As to `OCC(F)(F)C(F)(F)C(F)(F)C(F)(F)C(F)(F)C(F)(F)CO`, the call was inactive. Consider `O=C1c2ccccc2C(=O)c2c(Cl)cccc21`, for which the call was inactive. Still for that read-out and setting: the value for `CN(C)C(C)(C)CO` was “inactive”.

On to `C=CCOC(=O)CC(C)C`, for which the outcome was inactive. As for `CC(=O)CCC(C)C`, the outcome was inactive.

Regarding `Cc1cc(O)c(C(C)(C)C)cc1C(C)(C)C`, the outcome was inactive. Still for that read-out and setting: the same measure for `CO[Si](CCCOCC1CO1)(OC)OC` (stereo not given): “inactive”; for `NC(=O)C(F)(F)C(F)(F)C(F)(F)F`: “inactive”.

`CCC(C)CO` (stereo not given): the compound was classed as inactive. As for `CC(C)=CCCC(C)O` (stereo not given), the call was inactive. On to `CNS(=O)(=O)C(F)(F)C(F)(F)C(F)(F)C(F)(F)C(F)(F)C(F)(F)C(F)(F)C(F)(F)F`, for which the AC50 is 24.4 µM (active).

In the case of `O=C(F)C1(F)C(F)(F)C(F)(F)C(F)(F)C(F)(F)C1(F)F`, the call was inactive. Turning to `O=C=NCc1cccc(CN=C=O)c1`, the result was inactive. For the compound `C=C(C)C(=O)OCC(F)(F)C(F)(F)C(F)(F)C(F)F`, the call was inactive.

On to `CCOC(C=C(C)CCC=C(C)C)OCC`, for which the outcome was inactive. Still for that read-out and setting: the same measure for `O=C=Nc1cccc2c(N=C=O)cccc12`: “inactive”; for `O=C(O)C(F)(F)C(F)(F)C(F)(F)C(=O)O`: “inactive”; for `CCC/C=C/CO`: “inactive”. For the compound `Oc1ccc2c(c1)CCC2`, the outcome was inactive. Still for that read-out and setting: the value for `OC(O)C(F)(F)C(F)(F)F` was “inactive”; that for `CCN(CC)c1ccc(N=Nc2ccccc2)cc1` was “inactive”; that for `Nc1cccnc1N` was “inactive”.

`CCn1c2ccccc2c2ccccc21`: the compound was called inactive. On the same count and under the same terms, the value for `OCC(O)CC(F)(F)C(F)(F)C(F)(F)C(F)(F)F` (stereo not given) was “inactive”; that for `NC(=O)C(F)(F)C(F)(F)C(F)(F)C(F)F` was “inactive”. Still for that read-out and setting: the value for `OCCCCl` was “inactive”; that for `CC1=CCC(=O)O1` was “inactive”. Regarding `O=c1cccc[nH]1`, the compound was called inactive.

As for `c1ccc(C[P+](c2ccccc2)(c2ccccc2)c2ccccc2)cc1`, the call was inactive. The same measure, in the same setting: the value for `O=C(O)C(F)(F)C(F)(F)C(F)(F)OC(F)(C(F)(F)F)C(F)(F)F` was “inactive”; that for `CC(=O)C=O` was “inactive”.

On to `Cc1ccc(O)c(-n2nc3ccccc3n2)c1`, for which the result was inactive.

Regarding `OCC(O)CC(F)(F)C(F)(F)C(F)(F)C(F)(F)C(F)(F)C(F)(F)C(F)(F)C(F)(F)F` (stereo not given), the outcome was inactive. Same read-out and setting: the same measure for `CCN(CC)c1ccc(C=O)c(O)c1`: “inactive”.

In the case of `CCCCCCCCCCCC(=O)Cl`, the compound was classed as inactive.
